From the supplement of paper PMC12632987

Target: GABARAPL2, P60520
Test: median log2 fold change of GCK-ALFA target abundance (FLAG IP / Myc IP barcode read proportion) (log2 ratio); each designed protein is fused to an ALFA-tag nanobody in HEK293 cells to bring the named protein to FLAG-tagged glucokinase (GCK); Myc marks an untargeted standard; higher = target protein stabilised (more abundant)
Conditions: target protein: 3xFLAG-MCP-GCK-ALFA reporter; HEK293 landing pad (RPLP)
How it was run: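 Binders fused to an ALFA nanobody were recombined as a library into HEK293 landing-pad cells, which were induced with 2 μg mL^−1 doxycycline and then transfected to express a FLAG-tagged target and a Myc-tagged standard. After 48 h, circular RNA barcodes recovered by anti-FLAG and anti-Myc immunoprecipitation of lysates were reverse transcribed, amplified and sequenced. Each binder's target abundance is the median log2 ratio of FLAG to Myc barcode read proportions, from barcodes present at ≥10^−7 in both replicates, binders carrying ≥3 barcodes per replicate, a 10^−6 pseudocount and pooled replicates.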

GABARAPL2, P60520, sequence (P60520 whole entry, the tested form may be a part): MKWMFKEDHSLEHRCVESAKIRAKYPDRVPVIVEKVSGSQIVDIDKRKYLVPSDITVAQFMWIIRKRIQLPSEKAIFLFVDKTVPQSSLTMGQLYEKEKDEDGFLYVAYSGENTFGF

B1: GBRAPL2_151_7306 (protein)
chain: SKKEKAIELLKEAAKTAEEAVKKLSEEQELEKTELELIAGGLEALAILVEETDDEEKIKKLVKEAAELVEDAAKLAEELGLEEEAKKLKELAKELKKLAE
median log2 fold change: 0.123

B2: GBRAPL2_151_7307 (protein)
chain: SRKEEAIRLLEEAARTAEEAVEALPESKELEKTELELLAGGLDALAILVEEEDDEEKVRELVKEGAELTEDAARLARELGLEEQARRLEELSRRLKELAE
median log2 fold change: -0.403

B3: GBRAPL2_151_7308 (protein)
chain: SEKEKAIELLKKAAEAAEEAIKALSEDQELEKTEFELIAGGLEALAILIEEEDDEEKIKELVKRGAELVKDAAELAKKLGLEEQAKKLKEIAKELEKLSK
median log2 fold change: 0.202

B4: GBRAPL2_151_7309 (protein)
chain: KLKEEVIEALERAAEAVEKAAEKLSPEQELERTELELIAGGMEAYAALVEETEDEEKIKEITRRAAEMVRDAAEIAKELGLEEEAKELEEIAKELEELAA
median log2 fold change: 0.0437

B5: GBRAPL2_151_7310 (protein)
chain: ELKEKVVKALKEAAKALEELAELLSPEHELEKTEIELIAGGMDAYAALVEETEDEEKIKEITKEAAELVEDAAKIAKELGLEEQAKKLEEIAKKLKELAA
median log2 fold change: 0.111

B6: GBRAPL2_151_7311 (protein)
chain: DLKEKAVKALEEAAKALEELAEKLSEEQELEKTEIELLAGGMDAYAILVEETEDEEEIKRIVKDAAELVEDAAKIAKELGLEEDAKKLKEIAKKLKELAK
median log2 fold change: -0.0443

B7: GBRAPL2_151_7312 (protein)
chain: SLKEKAVEKLKEAAELVEEAAKALPESQELERTELELIAGGMDADAILIEETEDEEEIKKIIKESAERVEDAAKIAKKLGLEELAKKLEEKAKELKKLAE
median log2 fold change: 0.307

B8: GBRAPL2_151_7313 (protein)
chain: GWKEEALKALKEAAEAIEKAAEALPPEHELERTELELLAGGMDAYRALVEETDDREEIKRLLKDAAELVKDAAEIMEKLGKEEAAKKLKKIAEKLKKLAE
median log2 fold change: -0.0822

B9: GBRAPL2_151_7314 (protein)
chain: SWKEEALKALEKGAKAIEEFAKSLPEEHELERTEAELLAGGMEAYRALIEETDDEEEIKRLLKEAAELVKDAAEIAKELGFEKEAKELEKIAKELEKLAK
median log2 fold change: 0.164

B10: GBRAPL2_151_7315 (protein)
chain: SWKEEALKALEEAAEAIEEAAKKLPPEHELERTELELLAGGMDAYKALIEETDDEEEIKRLLKEAAELVKEAAEIMKKLGFEEEAKKLEKIAKELEKLAK
median log2 fold change: -0.126

B11: GBRAPL2_151_7316 (protein)
chain: EWKEEALKALEEGAKAVEEFAKSLPESEELERTELELLAGGLDAYKALIEETDDEEEIRRLLKEAAELVEDAAEIAKKLGREEAAKKLEKIAKKLKELAE
median log2 fold change: 0.266

B12: GBRAPL2_151_7317 (protein)
chain: SELEKLLKELKALAEELWKLAEELAKKDPSVATEVETLVGGVEADIILAEEEEDPEEKRKHLLEAAKLAKDAAELIAEVLKSEKAKKLAEKAKKLAEKLK
median log2 fold change: 0.0623

B13: GBRAPL2_151_7318 (protein)
chain: EELEELLKRLKKLAEKLAKLAEELAKEDPEHATEVETLVGGVEADIILAEEEEDEEEKRRHLLRAAELAADAAKLIAEVLKKEEAKKLAEEAKELAEKLK
median log2 fold change: 0.242

B14: GBRAPL2_151_7319 (protein)
chain: GELEELEKKLKELIKKLEKLLEKLKKEKPEYETEVSTLLGGAEADLLLAEEAEDPEEKRRFLAEAAELAADAFKLIAEVLGSEEAKKLAEEAKKLLEKLK
median log2 fold change: 0.141

B15: GBRAPL2_151_7320 (protein)
chain: EELEELERRARELLEELEELVKELEEKKPEHSTEVETLVGGAEADLLLAEEAEDPEEKRRFLLEAAKLIRDAFELIAKILGSERAKELAEEAKELAKELE
median log2 fold change: 0.183

B16: GBRAPL2_151_7321 (protein)
chain: SELEKLKKEAEKLLEELEKLVKELEKKKPEKSTEVETLLGGAEADLILAEEAEDPEEKRRFLLEAAELLADAFKLIAKVLGSEKAKKLAKEAEELAKKLA
median log2 fold change: 0.168

B17: GBRAPL2_151_7323 (protein)
chain: SELEKLLKEAKKLLKKLEKLVKEAAKKDPKYETELETLVGGAEADLILAEEAKNDEEKREHLKRAAELIADAAELIAKITGSEEAKKLAEEAKELLKKLE
median log2 fold change: 0.39

B18: GBRAPL2_151_7324 (protein)
chain: SELEKLLKELKKLLEELEKLVKEASEKYPEYSIELETLAGGAEADILLAEEAKNDEEKRKYLKRAAELIADAAKLIAEITGDERAKKLAEEAKKILKELE
median log2 fold change: 0.242

B19: GBRAPL2_151_7325 (protein)
chain: SELDELLKKLKELLERLEKLVKEAAKEKPEYETTLETLVGGAEADLLLAEEAENDEEKRRHLKEAAELIRDAAEEIAKITGKEEAKKLAEEAKKLLKELE
median log2 fold change: 0.129

B20: GBRAPL2_151_7326 (protein)
chain: SELERLLEKLKELLEKLEKLVEEAAKKDPSHEIELETLVGGAEADLLLAEEAPNDEEKRRFLKEAAELIKDAAELIAKITGSEEAKKLAEEAREILKELE
median log2 fold change: 0.164

B21: GBRAPL2_175_7327 (protein)
chain: SEMEELIKRLVELLLRLAEKLDGLASDLLLAAAALLEEEGVDAAKRAAELVKEAAKEIKDNPKLKAAAEELARALKLIAEGAPPEEVKKELEKAEKLLEE
median log2 fold change: 0.118

B22: GBRAPL2_175_7329 (protein)
chain: SERDELIKRLAELLEKLAEEVDGEASDLLLAAAALLEEEGIEAAKRVAELLKEAAKEIEGNEKLKKAAEALAEAAKLLAEGAPAEEVQKKLEEAEKLLKE
median log2 fold change: 0.194

B23: GBRAPL2_175_7330 (protein)
chain: SALEELLKRLAELLEELAEKLDDEASDLLLAAAALIEQDGVAAAKRAAELVKEAAKKVKDNPKLQAALEELAAALELIAAGKAPEEVKAELEKAEALLKE
median log2 fold change: 0.207

B24: GBRAPL2_175_7331 (protein)
chain: SATEEALKRIAELLERLAERLDGEASDLLLAAAALVEQQGVAAAARAAELVKEAAKLVADDPRLRAALEELAAALKLLAAGAAVEEVQAEIDRAEALLEA
median log2 fold change: 0.0704

B25: GBRAPL2_175_7332 (protein)
chain: SAREELVKRLAELALRLAEKADDETEDLLLAAAALLEEGGEENLKRAAELIKEAAKEIKDDERLKKAAAELAEAAELLIAGEDVEKAEEELRKAEELLEK
median log2 fold change: 0.136

B26: GBRAPL2_175_7333 (protein)
chain: SARQELVKRIRDLLLKLAEKADDETQDLLLAAAALLEEGGEENLKRALELVKEAAKEEKNDATLQQAAAELAAALALLIEGKPVEEAQKEIDAAAKLLAK
median log2 fold change: 0.119

B27: GBRAPL2_175_7334 (protein)
chain: SALDELLARLAALLDELSERADDETADLLDAAMALLELEGAAAAARVAELLREAAELAADNPRLRAALEELARAAALIAEGAAPEEVQAELDRAAALLAE
median log2 fold change: 0.086

B28: GBRAPL2_175_7335 (protein)
chain: SKKEEAIKKLIEALELLAEKANDEVQDLLEAAAAVLELDGESGIEQAAKIVKQAAKDAKDNPELQKLLKELAKALKLLAEGGDIEEVIKKAEKIIKELKK
median log2 fold change: 0.0436

B29: GBRAPL2_175_7336 (protein)
chain: SLKDEVLAALIEALELLAEKANDEVQDLLEAAMALLEVDGESALPQVAKLLEEAAKEAKDNPELQKLLKELAAAAKEAAEGGDLEEILARAQAIIKEIKA
median log2 fold change: 0.166

B30: GBRAPL2_175_7337 (protein)
chain: SLEDEVLEALIEALELLSEKADDEVSDLLDAAMALLETDGRAALPRVAELLKKASEEAKDNPELSALLEELAAAAKEFAEGGDLEEILKKAKEIIKKIKA
median log2 fold change: 0.0611

B31: GBRAPL2_175_7338 (protein)
chain: AARAALLARIIELLDELAERADDEVADLLDAAAAVLEEEGEAGAERAARLVAEAAREAADDPRLRAALEAVAAALAALAAGAAPAEVQALLDEAEAILAE
median log2 fold change: -0.358

B32: GBRAPL2_175_7339 (protein)
chain: AAYEKLLAEIIELLLEIAEKANDEVSDLLEAAAAVLETDGLAGAERAARLVKEAAEEAKDNPQLQEALKLIAEALKALAAGAAPEEVKKLLDKAKEVLKK
median log2 fold change: 0.22
